From PubChem BioAssay
bovine MsrA act = bovine methionine sulfoxide reductase A activation; purified bovine MsrA, absorbance read-out; activation, % at 10.6 µM; actives 0.3% (n = 360,000); AID 602163; in the data active = activation above about 7.5%
MsrA inh = inhibitors of bovine MsrA; purified bovine MsrA, absorbance read-out; inhibition, % at 15.5 µM; actives 0.75% (n = 360,000); AID 651718; in the data active = inhibition above about 4.5%
PG9 Ab binder = PG9 antibody binding by small molecule | AID 624416 | actives 0.43% (n = 360,000) | TR-FRET gp120-PG9 antibody binding | inhibition, % at 6.7 µM; in the data active = inhibition above about 8.5%
rCAG binder = molecules binding r(CAG) RNA repeats | inhibition, % at 3 µM | AID 651821 | actives 1.3% (n = 370,000) | r(CAG) RNA repeat, TO-PRO-1 dye displacement fluorescence;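 active = inhibition above the plate cutoff, the mean of all test compounds on that plate plus 3 SD, cut at about 35% in these data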;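 note: higher means more dye released from RNA so lower well fluorescence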
sPLA2-III inh = Inhibits HGIII-sPLA2 liposome hydrolysis, primary screen; Q9NZ20; QFRET BODIPY PC-A2 liposome hydrolysis, fluorescence; inhibition, % at 12.2 µM; actives 0.56% (n = 370,000);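 active = inhibition above mean plus 3 SD of compounds lying within the high and low control bounds, cut at about 19% in these data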
Target sequence (Q9NZ20 whole entry, looked up): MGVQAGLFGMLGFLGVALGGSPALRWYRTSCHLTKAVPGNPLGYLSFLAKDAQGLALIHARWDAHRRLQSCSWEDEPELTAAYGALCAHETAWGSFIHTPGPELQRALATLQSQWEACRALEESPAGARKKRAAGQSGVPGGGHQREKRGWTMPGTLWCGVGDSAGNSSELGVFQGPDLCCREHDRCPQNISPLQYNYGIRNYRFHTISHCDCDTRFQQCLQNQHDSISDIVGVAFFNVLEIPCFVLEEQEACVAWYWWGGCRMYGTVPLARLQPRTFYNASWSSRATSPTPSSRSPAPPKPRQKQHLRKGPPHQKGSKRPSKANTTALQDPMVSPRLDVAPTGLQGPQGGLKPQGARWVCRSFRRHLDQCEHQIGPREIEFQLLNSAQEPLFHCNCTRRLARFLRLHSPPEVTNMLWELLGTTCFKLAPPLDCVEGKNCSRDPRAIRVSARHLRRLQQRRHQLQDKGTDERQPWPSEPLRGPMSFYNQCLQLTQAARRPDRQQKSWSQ
rCAG bind conf = r(CAG) RNA repeat binding, confirmation; shares compounds with rCAG binder; AID 652065; actives 70% (n = 4,300); inhibition, % at 3 µM; TO-PRO-1 dye displacement fluorescence;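 active = inhibition above a per-plate cutoff, the mean inhibition of sample wells plus 3 SD, cut at about 35% in these data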;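 note: loss of TO-PRO-1 fluorescence as compound displaces dye from 1x1 AA loop RNA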
dCAG dye counter = counter-screen for rCAG RNA binders: DNA CAG dye complex inhibitors; shares compounds with rCAG binder; d(CAG) DNA oligo TO-PRO-1 dye displacement, fluorescence; inhibition, % at 3 µM; actives 94% (n = 4,300); AID 652068;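 active = inhibition above its plate's cutoff, the mean test-well inhibition plus 3 SD, cut at about 4.8% in these data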;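 note: hits displace the dye from DNA and so lower well fluorescence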
dCAG dye DR = DNA CAG dye complex inhibition, dose response counter-screen; shares compounds with rCAG binder; AID 686960; actives 20% (n = 250); DNA CAG/GTC duplex TO-PRO-1 dye displacement fluorescence; IC50, µM; in the data active = IC50 below about 10 µM
Large screens that a line does not name were inactive (follow-up assays come after a bar, where shown). Most compounds without a hit are left out; they make up all but 3.2% or so of the library.

COc1cc(/C=C2/C(=O)NN(c3ccc(C)c(Cl)c3)C2=O)cc([N+](=O)[O-])c1O	rCAG binder 98 | rCAG bind conf 52 | dCAG dye counter 16
O=C1c2ccccc2C(=O)c2c(O)c(O)cc(O)c21	rCAG binder 42 | rCAG bind conf 60 | dCAG dye counter 32
O=C(C(=O)N1CCN(S(=O)(=O)c2cccc3ccccc23)CC1)c1cccc(C(F)(F)F)c1	none (no result: bovine MsrA act)
CCCNC(=O)C1(C)CCCN(C(=O)c2ccccc2F)C1 (stereo not given)	none
COc1cc(/C=C2/C(=O)NN(c3cccc(C)c3)C2=O)ccc1OC(=O)c1ccco1	rCAG binder 45 | rCAG bind conf 70 | dCAG dye counter 30 | dCAG dye DR inactive
O=C1[C@@H](CCc2ccccc2)[C@@H]2c3ccccc3C=NN2[C@@H]2c3ccccc3C=NN12	none (no result: bovine MsrA act, MsrA inh, PG9 Ab binder)
Cc1ccc(S(=O)(=O)N2[C@@H](c3ccc(Br)cc3)C(C(=O)O)=CC[C@H]2c2ccc3c(c2)OCO3)cc1	rCAG binder 66.6 | rCAG bind conf 59.8 | dCAG dye counter 22.6
Cc1ccc(-n2c(SCC(=O)Nc3ccccc3-c3ccccc3)nnc2-c2ccco2)cc1	none (no result: bovine MsrA act, MsrA inh, PG9 Ab binder)
COc1ccccc1CCn1cnc(-c2ccccc2F)c1CC(C)C	none (no result: bovine MsrA act)
Cn1c2ccccc2c2cc(/C=N/NC(=O)c3cc(O)cc(O)c3)ccc21	rCAG binder 43.5 | rCAG bind conf inactive | dCAG dye counter 18.4
COc1cccc(NC(=O)C2(C)CCN2C(=O)Cc2ccc(-c3ccccc3)cc2)c1 (stereo not given)	none
Cc1ccc(-n2c(-c3nn(C)cc3Cl)n[nH]c2=S)cc1	none
CCOc1ccc(-n2c(SCC(=O)Nc3ccc(S(=O)(=O)Nc4nccs4)cc3)nnc2-c2ccncc2)cc1	rCAG binder 69.5 (no result: bovine MsrA act, MsrA inh, PG9 Ab binder) | rCAG bind conf 58.7 | dCAG dye counter 26.4
C=CC[C@H]1c2ccccc2[C@H]2N3N=Cc4ccccc4[C@H]3[C@H](CCCC)C(=O)N2N1C(=O)c1ccccc1	none (no result: bovine MsrA act, MsrA inh, PG9 Ab binder)
O=C(O)c1ccc(Cl)c(S(=O)(=O)Nc2cccc(C(=O)Nc3cccc(C(F)(F)F)c3)c2)c1	rCAG binder 39.1 | rCAG bind conf inactive | dCAG dye counter 7.9
CC1=C(C)CC(C(=O)Nc2nc(-c3ccc(C)cc3C)c(C)s2)C(C(=O)O)C1 (stereo not given)	rCAG binder 54 | rCAG bind conf 56 | dCAG dye counter 23 | dCAG dye DR inactive
O=C(NC(C(=O)N/N=C/c1cc([N+](=O)[O-])ccc1O)c1n[nH]c(=O)c2ccccc12)c1ccccc1 (stereo not given)	rCAG binder 84 | rCAG bind conf 66 | dCAG dye counter 28
COC(=O)C1CN(Cc2ccc(OC)cc2)CCS(=O)(=O)N1Cc1cn(Cc2ccc(C)cc2)nn1 (stereo not given)	none (no result: bovine MsrA act, MsrA inh, PG9 Ab binder)
Fc1cccc(Nc2nc3ccccc3n3nnnc23)c1	none
Cc1cc(=O)n(CCc2ccccc2)c(O)c1C#N	rCAG binder 64 | rCAG bind conf inactive | dCAG dye counter 4.4
O=C(NC(=S)Nc1ccc(S(=O)(=O)Nc2nccs2)cc1)c1ccc(F)c(F)c1	rCAG binder 63 | rCAG bind conf 40 | dCAG dye counter 12
Cc1cccc(N2C(=O)C(O)=C(C(=O)c3cccs3)C2c2cccc(Oc3ccccc3)c2)n1 (stereo not given)	rCAG binder 45 | rCAG bind conf 40 | dCAG dye counter 10
COc1cccc(Cn2c(C(C)n3c(-c4cnccn4)nc4ccccc43)nc3ccccc32)c1 (stereo not given)	none (no result: bovine MsrA act)
CC(C)CN1C(=O)N2CCc3ccccc3C2CS1(=O)=O (stereo not given)	none (no result: bovine MsrA act, MsrA inh, PG9 Ab binder)
COc1ccccc1NS(=O)(=O)c1ccc(C)c(NS(=O)(=O)c2cc(C(=O)O)cc(C)c2C)c1	rCAG binder 42.5 | rCAG bind conf inactive | dCAG dye counter 7.3
Cc1ccc(S(=O)(=O)N2[C@@H](c3ccc(Cl)cc3)C(C(=O)O)=CC[C@H]2c2ccc3c(c2)OCO3)cc1	rCAG binder 54.4 | rCAG bind conf 60.0 | dCAG dye counter 22.6
CC(C)(Sc1cc(C(C)(C)C)c(O)c(C(C)(C)C)c1)Sc1cc(C(C)(C)C)c(O)c(C(C)(C)C)c1	none
CC(C)c1ccc(/C=N/Nc2ccc(C(=O)O)cc2)cc1	none
COc1ccc(CCNC(=O)c2ccccc2NS(=O)(=O)c2c(F)cccc2F)cc1	rCAG binder 48 | rCAG bind conf inactive | dCAG dye counter 9.9
CCCCCCn1cc(CN2CC=CS2(=O)=O)nn1	none (no result: bovine MsrA act, MsrA inh, PG9 Ab binder)
O=C(O)c1ccc(N/N=C/c2ccc(-c3ccccc3)cc2)cc1	rCAG binder 61.8 | rCAG bind conf 71.9 | dCAG dye counter 25.4
O=C(NC(=S)Nc1ccc(S(=O)(=O)Nc2nccs2)cc1)c1ccc(Br)o1	rCAG binder 47 | rCAG bind conf inactive | dCAG dye counter 12
CC(C)(C)OC(=O)N1CCC(c2cc(=O)n3[nH]cc(C(=O)NC4CCCC4)c3n2)CC1	rCAG binder 55 | rCAG bind conf 48 | dCAG dye counter 13
Cc1cc(NS(=O)(=O)c2ccc(NC(=O)C(C)Oc3ccc(Cl)cc3)cc2)no1 (stereo not given)	none
COc1ccc(OC)c(C2Nc3c(Cl)ccc(C(=O)O)c3C3C=CCC32)c1 (stereo not given)	rCAG binder 49.9 | rCAG bind conf inactive | dCAG dye counter 7.1
c1ccc2sc(-c3csc4c3CCNC4)nc2c1	none (no result: bovine MsrA act, MsrA inh, PG9 Ab binder, rCAG binder)
Cc1nn(-c2cccc(Cl)c2)c2nc(-c3ccco3)cc(C(=O)O)c12	rCAG binder 72 | rCAG bind conf 77 | dCAG dye counter 40
O=C(CSc1nc2nc(-c3cccs3)cc(C(F)(F)F)c2c(=O)[nH]1)Nc1c(F)c(F)c(F)c(F)c1F	none
CCN(CC)C(=O)CC[C@H]1CC[C@]2(CCCN(Cc3nccn3C)C2)O1	none (no result: bovine MsrA act, MsrA inh, PG9 Ab binder)
CSc1ncccc1C(=O)Nc1ccc(S(=O)(=O)Nc2nccs2)cc1	none
Cc1c(CC(=O)O)c(=O)oc2cc(OCc3ccc(Br)cc3)ccc12	rCAG binder 40 | rCAG bind conf 47 | dCAG dye counter 9.7 | dCAG dye DR inactive
COCC#Cc1ccc(CC[C@H]2O[C@H]3CC[C@@H](CO)O[C@H]3C[C@H]2n2cc(C3CC3)nn2)cc1	none (no result: bovine MsrA act, MsrA inh, PG9 Ab binder)
